This passage reports composite z-score results from PubChem BioAssay.

This assay can be described thus: probe aEGFR binding to arrayed compounds – biochemical, biotinylated probe, 635/667 nm fluorescence, primary screen (AID 1097).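 Also: probe is a biotinylated anti-EGFR antibody binding compounds printed on slides; score combines fluorescence near 667 nm and signal to noise of each spot.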 As to conditions: small-molecule microarray, higher = more signal.
In turn, `[N-]=[N+]=Nc1ccccc1C[C@]1(C(=O)O)N=C(c2ccc(OCCCO)cc2)O[C@H]1c1ccccc1N=[N+]=[N-]` had a composite z-score of 0.0729.
For the compound `C=C(/C(=C/C[C@@H](OC(=O)c1ccncc1)c1cccc(OCCO)c1)c1cnc2ccccc2c1)C(C)C`, the composite z-score was 0.074.
The value for `CCCNC(=O)[C@@]1(Sc2ccc(C)cc2)CC(=O)N(C(C)C)[C@@H]1c1ccc(CO)cc1I` was -0.252; that for `C=CCNC(=O)[C@@H]1[C@H]2C(=O)O[C@H](c3ccccc3)[C@H](c3ccccc3)N2[C@H](c2ccc(OCCO)cc2)[C@@]12C(=O)N(C(=O)OCCOC)c1ccc(C#CCCO)cc12` was -0.0088.
The value for `CCCCCCCCCCC(O)C1C=CC2C(=O)N(c3ccccc3)C(=O)C2N1Nc1ccccc1F` (stereo not drawn) was -0.0576; that for `COC(=O)C1N=C(c2ccc(OCCCO)cc2)N(c2ccccc2)O1` (stereo not drawn) was 0.271.
The value for `COC(=O)[C@@]1(Cc2ccc(F)cc2)[C@H]2c3cc(C(=O)N4CCCC4)n(C)c3C[C@H]2CN1C(=O)c1ccccc1` was -0.0259; that for `O=C1C2C=CC(C(O)C=Cc3ccc([N+](=O)[O-])cc3)N(Nc3ccccc3)C2C(=O)N1c1ccccc1` (stereo not drawn) was -0.0238.
